Measured values published in PubChem BioAssay.
Unmarked numbers belong to inactive results. Active and inactive are the calls of the source. No rule for the calls is given here.

Biological target: L-lactate dehydrogenase (Plasmodium falciparum (isolate CDC / Honduras)) (UniProt Q27743)
Assay: PfLDH activity inhibition – cell lysate, 3D7 strain, counter-screen for P. falciparum growth inhibition project (AID 2304);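 also: 0% = vehicle and 100% = reference inhibitor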
Settings: P. falciparum 3D7 crude extract, LDH APAD/NBT absorbance; at 2 µM; active compounds read high

Chain of L-lactate dehydrogenase (Plasmodium falciparum (isolate CDC / Honduras)) (Q27743 whole entry, looked up): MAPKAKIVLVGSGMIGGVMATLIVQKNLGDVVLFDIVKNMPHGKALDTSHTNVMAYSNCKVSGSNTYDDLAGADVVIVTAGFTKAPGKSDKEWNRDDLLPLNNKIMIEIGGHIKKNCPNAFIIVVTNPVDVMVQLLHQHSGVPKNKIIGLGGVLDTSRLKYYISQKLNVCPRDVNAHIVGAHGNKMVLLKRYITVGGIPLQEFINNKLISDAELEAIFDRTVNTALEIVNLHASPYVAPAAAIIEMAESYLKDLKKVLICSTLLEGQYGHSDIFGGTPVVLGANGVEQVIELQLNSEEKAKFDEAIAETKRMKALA

**Q.** With `c1ccc(C2CCC(N3CCC(N4CCN(c5ccccc5)CC4)CC3)CC2)cc1` (stereo not given) as the molecule, how does the inhibition read?
**A.** -3%

**Q.** Which inhibition does the source give for `CCn1ccc2c3c(N)nc(N)nc3ccc21` here?
**A.** 6%

**Q.** With `Cc1ccc2c(Cl)c(C(=O)N3CC(C)OC(C)C3)sc2c1` (stereo not given) as the molecule, how does the inhibition read?
**A.** 3%

Test system: not listed separately
Assay: inhibition of 3D7 malaria parasite growth – strain 3D7 (AID 2306);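 also: 0% = DMSO wells and 100% = chloroquine plus artemisinin control wells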
Settings: P. falciparum 3D7 erythrocytic growth, LDH absorbance, 72 h; at 2 µM; active compounds read high

**Q.** With `O=C1C(=Cc2cc(Cc3ccccc3)ccc2O)SC(=S)N1Cc1ccccc1` as the molecule, how does the growth inhibition read?
**A.** 98% (active)

**Q.** For `CN(Cc1ccc(NC(=O)CCC2CCN(C(=O)/C=C/c3ccc(Cl)c(Cl)c3)CC2)cc1)C1CCOCC1`, which growth inhibition is on record?
**A.** 94% (active)

**Q.** Which growth inhibition does the source give for `CC(C)(C)NCC(O)COc1ccc(Cl)cc1C1=NNC(=O)CC1` (stereo not given) here?
**A.** 96% (active)

**Q.** Which growth inhibition does the source give for `CCc1nc2c(cnn2CC)c(NC2CCOCC2)c1CNC(=O)c1ccoc1C` here?
**A.** 97% (active)

**Q.** Which growth inhibition does the source give for `CN1CCCC1CCNCc1ccc(-c2ccc(CNCCc3ccccc3)cn2)cc1` (stereo not given) here?
**A.** 101% (active)

**Q.** Which growth inhibition does the source give for `COc1ccc([N+](=O)[O-])cc1N(Cc1ccccc1-c1ccccc1)S(=O)(=O)c1ccc(C(F)(F)F)cc1` here?
**A.** 96% (active)

**Q.** For `Cc1cc(Br)cnc1CCCCN=C1NC(=O)CN1C`, which growth inhibition is on record?
**A.** 95% (active)

**Q.** With `CS(=O)(=O)Nc1ccc2c(C3CCN(CCC4CCN(C(=O)/C=C/c5ccc(Cl)c(Cl)c5)CC4)CC3)c[nH]c2c1` as the molecule, how does the growth inhibition read?
**A.** 99% (active)

**Q.** Which growth inhibition does the source give for `O=C(NC1CC1)c1ccc(Cn2c(SCc3cccc([N+](=O)[O-])c3)nc3ccccc3c2=O)cc1` here?
**A.** 91% (active)

**Q.** For `CN1CCN(c2ccc3nc(-c4ccc5nc(-c6ccc(O)cc6)[nH]c5c4)[nH]c3c2)CC1`, which growth inhibition is on record?
**A.** 99% (active)

**Q.** With `Cc1nc(-c2cccc(Nc3nccc(NCC(O)c4cccc(F)c4)n3)c2)cs1` (stereo not given) as the molecule, how does the growth inhibition read?
**A.** 98% (active)

**Q.** Which growth inhibition does the source give for `Cc1ccc(C2(C)CN(CCCOc3cccc(-c4ccc(C(=O)NC(C)C)cc4)c3)CCO2)cc1` (stereo not given) here?
**A.** 93% (active)
